In PubChem BioAssay AID595 (National Center for Advancing Translational Sciences (NCATS), 2007) one finds activity change, negative = inhibition and Potency data, which are given here for 64 molecules.

The structures appear in SMILES notation. Screen size: about 71,000 compounds; about 310 (0.44%) were called active. Roughly 5% stayed inconclusive and do not appear here. Calls follow the shape of the dose curve; as a rule, active = well fitted curve in either direction with a large enough effect; inconclusive = small, poorly fitted or top-dose-only effect, or another doubt; inactive = flat fitted curve, though single readings scatter. The list comes from a sample in which actives are over-represented; it also holds similar structures and randomly drawn compounds. A call without a number means that no potency is given here.
Potency is read from the fitted curve at half-maximal effect.

The subject of this assay is Hsp90 C-terminal peptide / TPR2A (Hop) interaction, human. As to the kind of experiment: qHTS Assay for Disrupters of an Hsp90 Co-Chaperone Interaction. The note with it: AlphaScreen TPR2A-His6 binding biotin-Hsp90 C-terminal peptide; series mostly up to 57 µM. An excerpt:
NIH Chemical Genomics Center [NCGC]
NIH Molecular Libraries Screening Centers Network [MLSCN]
Hsp90 (heat shock protein 90) is the essential molecular chaperone and it accounts for 1-2% of all cytosolic proteins and is critical for the activity of diverse cellular proteins that are involved in a variety of cellular processes, including development, cell cycle, and steroid hormone signaling. Its client proteins include signaling kinases such as IGF1R, Akt, v-Src, Raf-1; regulators of cell survival such as Bcr-Abl; and transcription factors such as mutated p53, estrogen and progesterone receptors. Hsp90 has emerged as an important target for cancer treatment due to its essential role in maintaining transformation and regulating the function of oncogenic signaling proteins.
The in vivo function of Hsp90 is regulated by the binding and hydrolysis of ATP at its N-terminal. Geldanamycin binds to ATP site and inhibit Hsp90 function. Geldanamycin and its analogues are under clinical trials in cancer patients.
This domain contains the binding site for tetratricopeptide repeat (TPR) domains on HOP (Hsp Organizing Protein). TPR is a structural motif used by a significant number of cochaperones by which the in vivo function of Hsp90 is regulated. TPR2A on HOP binds specifically to MEEVD motif of the C-terminal of Hsp90.
A homogeneous AlphaScreen is developed to assess the interaction between TPR2A and MEEVD motif of the C-terminal of Hsp90 by using the isolated TPR2A domain and a synthesized 20mer Hsp90 C terminal peptide. AlphaScreen is two bead-based proximity-dependent chemical energy transfer luminescent assay platform. TPR2A-His-6 and biotinylated Hsp90 C terminal peptide will bring streptavidin donor beads and nickel chelate acceptor beads to a proximity range (less than 200 nm), and subsequently lead a chemical luminescent reaction upon exciting donor beads with 680 nm laser. Inhibition of TPR2A and MEEVD motif interaction by small molecules could attenuate or abolish this chemical luminescent reaction.
Counter screening: Biotinylated-His-6 (PerkinElmer) can be utilized as a counter screen, as it serves as a linker to bring streptavidin beads and nickel chelate beads together. The counter screen can exclude alpha screen platform false positives due to small molecules being metal chelators, biotin analogues and imidazole analogues, or due to interfering with oxygen release from donor beads. Such an assay should be utilized to qualify any activity observed in this screen.
NCGC Assay Protocol Summary:
The assay was performed on 1536-well white plate (untreated solid bottom). Liquids were dispensed by 1536-well plate washer (Kalypsys, San Diego, CA). Plates were read on EnVision (PerkinElmer, Boston, MA).TPR2A-His6 was produced using a bacteria expression system and purified using a well developed method (Ghosh et al., 2000). Hsp90 C terminal 20-mer peptide with or without an N-terminal biotin group are synthesized using automated solid phase synthesis by the Yale Keck facility. The composition of assay buffer was (in mM) 25 HEPES, 100 KCl, 2 MgCl2 and 2 DTT; 0.1% BSA and 0.01% Tween-20. TPR2A-His6 binding to biotin-Hsp90 will bring streptavidin donor beads and nickel chelate acceptor beads (PerkinElmer) together and can be measured by Alpha reading by EnVision (PerkinElmer). Free Hsp90 blocks biotin-Hsp90 binding to TPR2 and serves as a positive control in the current asssay.
The assay was performed at room temperature. All compounds were screened as titrations from […] to 46 uM final concentration. The assay was performed in 1536-well format plates (untreated white solid bottom, Corning Inc.) as follows:
Sequence,Parameter,Value,Description
1,Reagent,3 uL TPR2A-His6,Final concentration was 5nM
2,Compound,23 nL,Final titration was from 0.7 nM to 46 uM
3,Time,15 minutes,Room temperature
4,Reagent,1 uL biotin-Hsp90,With and without free Hsp90. Final concentration was 10 nM for biotin-Hsp90 and 10uM for free Hsp90.
5,Time,1 hour,Room temperature
[…]
For `COC(=O)[C@@H]1[C@H]2C[C@H]3c4[nH]c5cc(OC)ccc5c4CCN3C[C@@H]2C[C@@H](OC(=O)c2cc(OC)c(OC)c(OC)c2)[C@@H]1OC`, the activity change, negative = inhibition result was “inactive”.
The same measure, in the same setting: then `COc1ccccc1-c1nc(NCc2cccs2)c2ccccc2n1`, with “inactive”; and `N#Cc1cccc(-c2nc3cnc(N4CCNCC4)nc3n(C3CC3)c2=O)c1`, with “inactive”.
Consider `CC[C@@H]1Cc2cc(O)ccc2C2=C1c1ccc(O)cc1C[C@H]2CC`, for which the activity change, negative = inhibition entry is “inactive”.
Still for that read-out and setting: in the case of `CCCn1c(-c2ccc(F)cc2)nc2c(NCC3CCCN3CC)nc(C)nc21` (centres undefined) it was “inactive”; in that of `O=C(Nc1c2c(nn1-c1ccc(F)cc1)CS(=O)C2)C12CC3CC(CC(C3)C1)C2` (centres undefined), “inactive”; in that of `CN(CCCNC(=O)CN1C(=O)CC(C)(C)S(=O)(=O)c2ccccc21)C1CCCCC1`, “inactive”.
On the same count and under the same terms, in the case of `O=C1CCCc2c1[nH]c1ccc(Br)cc21` it was “inactive”; in that of `CCCCC[C@H](O)CCCC(=O)O`, “inactive”.
Still for that read-out and setting: in the case of `O=C(Cl)c1ccc([N+](=O)[O-])cc1` it was “inactive”; in that of `CC(C)Cn1c(CN(Cc2ccccc2)Cc2ccccc2)nc2c1c(=O)n(C)c(=O)n2C`, “inactive”.
In the case of `CC(C)(O/N=C(\C(=O)N[C@@H]1C(=O)N2C(C(=O)[O-])=C(C[n+]3ccccc3)CS[C@@H]12)c1csc(N)n1)C(=O)O`, the activity change, negative = inhibition result is “inactive”.
Still for that read-out and setting: in the case of `O=C(O)C1CCCN1S(=O)(=O)c1ccc2c(c1)CCC2` (centres undefined) it was “inactive”.
As to `CC(C)C[C@@H](CC(=O)N[C@@H](CCC(=O)O)CC(=O)O)NC(=O)[C@@H]1CCCC[C@H]1NC(=O)C[C@@H](NC(=O)C[C@H](Cc1c[nH]c2ccccc12)NC(=O)[C@@H]1CCCC[C@H]1N)C(C)C`, the Potency is 5.01 µM (active).
Take `c1ccc2c(Nc3ccncc3)nc(-c3ccc4c(c3)OCO4)nc2c1`: the activity change, negative = inhibition entry was “inactive”.
On the same count and under the same terms, in the case of `CCCn1c(=O)c2[nH]c(-c3ccc(OCC(=O)NCCN)cc3)nc2n(CCC)c1=O` it was “inactive”; in that of `c1ccc2c(Nc3ccncc3)nc(-c3ccoc3)nc2c1`, “inactive”; in that of `CS(=O)(=O)Nc1cccc(-c2cncnc2Nc2ccccc2)c1`, “inactive”.
The same measure, in the same setting: in the case of `COc1cccc(Cn2c(=O)c(-c3ccccc3)nc3cnc(OC)nc32)c1` it was “inactive”; in that of `CC(C)c1cc(CN(C)C)c(O)c(C(C)(C)C)c1`, 1.81% [at 11 µM] (inactive).
For the molecule `O=c1cc(-c2ccc(O)c(O)c2)oc2cccc(O)c12`, the activity change, negative = inhibition result is “inactive”.
Still for that read-out and setting: then `CCCCC/C=C/C=C/C=O`, with “inactive”; and `COC(=O)c1c(-c2ccc(C)cc2)csc1N`, with “inactive”; and `CCOC(=O)CNC(=O)CSc1nnc(-c2cccc(OC)c2)n1CC`, with “inactive”.
Regarding `COc1ccc(C(=O)Nc2c(N)nc(SCC(=O)N3CCC(C)CC3)[nH]c2=O)cc1OC`, the activity change, negative = inhibition entry was “inactive”.
On to `Cc1ccc2[nH]c(=O)c(-c3nc4c(C)cccn4c3NCc3ccco3)cc2c1`, for which the activity change, negative = inhibition result is “inactive”.
Same read-out and setting: in the case of `CCCCN(CCCC)C(=O)CCS(=O)(=O)c1ccc2c(c1)n(C)c(=O)c(=O)n2C` it was “inactive”; in that of `COC(=O)c1ccccc1NC(=O)c1cncc(Br)c1`, “inactive”.
Still for that read-out and setting: in the case of `O=C(c1ccco1)N1CCC2(CC1)CCN(c1ncccn1)CC2` it was “inactive”; in that of `OC(COc1ccc2ccccc2c1)CN1CCOCC1` (centres undefined), “inactive”.
Still for that read-out and setting: in the case of `O=c1c(-c2cccs2)nc2cnc(Oc3ccccc3)nc2n1-c1ccccc1` it was “inactive”; in that of `Clc1ccc(C(c2ccc(Cl)cc2)n2cc[n+](C[C@@H](OCc3ccc(Cl)cc3Cl)c3ccc(Cl)cc3Cl)c2)cc1`, “inactive”; in that of `c1ccc2c(c1)-c1ccccc1C2N1CC2CCC(CC2)C1`, 2.37% [at 11 µM] (inactive).
With `CC(NC(=O)c1ccco1)C(=O)Nc1nc(-c2ccccn2)cs1` (centres undefined), the Potency is 10 µM (active).
As to `COc1ccc2[nH]cc(CCNc3ncnc4ccc(-c5ccccc5CN(C)C)cc34)c2c1`, the activity change, negative = inhibition result is “inactive”.
As to `O=C(O)C1CCN(c2ncnc3ccc(-c4ccccc4C(F)(F)F)cc23)CC1`, the activity change, negative = inhibition result is “inactive”.
Consider `CN1C(=O)C[C@H](c2ccccc2)C1=O`, for which the activity change, negative = inhibition entry is “inactive”.
On the same count and under the same terms, in the case of `Cc1nc2cnc(N3CCNCC3)nc2n(CCc2ccccc2)c1=O` it was “inactive”.
Still for that read-out and setting: then `N#CCCn1c(=O)c(-c2cc(F)cc(F)c2)nc2cnc(Oc3ccccc3)nc21`, with “inactive”.
Still for that read-out and setting: then `O=C(Nc1c[nH]c(=O)[nH]c1=O)Oc1ccccc1`, with 1.58% [at 11 µM] (inactive); and `O=C(c1cccnc1NCc1ccccc1)N1CCOCC1`, with “inactive”; and `Nc1nc2c(ncn2[C@H]2CC[C@@H](CO)O2)c(=O)n1C(=O)c1ccccc1`, with -4.52% [at 11 µM] (inactive).
As for `CS(=O)(=O)N1CCC2(CC1)CN(Cc1cc(C(F)(F)F)cc(C(F)(F)F)c1)C2`, the activity change, negative = inhibition result was “inactive”.
Still for that read-out and setting: then `O=C(NCC12CC3CC(C1)CC(CNC(=O)N1CCCC1)(C3)C2)N1CCCC1`, with “inactive”.
Regarding `COc1cccc(N2C(=O)C3CCCN3C2c2ccc(F)cc2)c1` (centres undefined), the activity change, negative = inhibition result is “inactive”.
The same measure, in the same setting: then `CN(C)CCCn1c2ccccc2c2cnccc21`, with -5.16% [at 11 µM] (inactive); and `CCN(CC)S(=O)(=O)N1CCC(C(=O)NC(C)CCc2ccccc2)CC1` (centres undefined), with “inactive”; and `c1ccc(CNc2ncncc2-c2cccnc2)cc1`, with “inactive”.
The same measure, in the same setting: in the case of `C=CCn1c(COc2ccccc2F)nnc1SCC(=O)N1CC(=O)Nc2ccccc21` it was “inactive”; in that of `Cc1cc(=O)[nH]c(SCC(=O)N2c3ccccc3CC2C)n1` (centres undefined), “inactive”; in that of `CC(C)NC(=O)N1CC[C@@]2(CCCN(C(=O)c3ccco3)C2)C1`, “inactive”.
On the same count and under the same terms, then `O=C(Nc1ccc(NC(=O)c2cccs2)cn1)c1ccco1`, with “inactive”.
On to `CC1(C)S[C@@H]2[C@@H](NC(=O)[C@@H](N)c3ccccc3)C(=O)N2[C@H]1C(=O)O`, for which the activity change, negative = inhibition entry was “inactive”.
Still for that read-out and setting: then `CCOc1c(OC)cc(C2C(C#N)=C(N)Oc3n[nH]c(-c4ccncc4)c32)cc1OC` (centres undefined), with “inactive”.
With `COC(=O)[C@@]1(Cc2ccc(OC)cc2)[C@H]2c3cc(C(=O)N4CCCC4)n(Cc4ccc(OC(F)(F)F)cc4)c3C[C@H]2CN1C(=O)c1ccccc1`, the activity change, negative = inhibition entry is “inactive”.
`c1ccc(Oc2ccccc2)cc1`: the activity change, negative = inhibition result was “inactive”.
Same read-out and setting: then `Cc1ccnc(NC(=O)c2ccc(NC(=O)c3ccco3)cc2)c1`, with “inactive”; and `O=C(c1ccncc1)N1CCC2(CCN(Cc3cc(C(F)(F)F)cc(C(F)(F)F)c3)CC2)CC1`, with “inactive”; and `COC(=O)C(CC(=O)Nc1cc(C)ccc1C)Nc1ccccc1OC` (centres undefined), with “inactive”.
The same measure, in the same setting: then `N#Cc1ccccc1-c1ccc2ncnc(NCc3cccnc3)c2c1`, with “inactive”.
The same measure, in the same setting: in the case of `COc1cccc(-n2c(SCC(=O)NC3CCCCC3)nc3n[nH]c(C)c3c2=N)c1` it was “inactive”; in that of `CCNc1ncc2ncc(=O)n(CCc3ccccc3)c2n1`, “inactive”; in that of `NCC(=O)[C@@H](O)[C@H](O)[C@H](O)CO`, -1.57% [at 11 µM] (inactive).
On to `CC(C)NC(=O)N1CCCC2(CCN(C(=O)c3cccn3C)CC2)C1`, for which the activity change, negative = inhibition result was “inactive”.
